Potency and affinity values are given separately.
Assays:
Klebsiella pneumoniae = settings: Concentration 32 ug.mL-1;; ASSAY_TEST Inhibition of Bacterial Growth; detection method Absorption (OD600); MEDIA CAMHB; plate type 384well; NBS; CORNING #3640; time 18 hr
Candida albicans = settings: Concentration 32 ug.mL-1; ASSAY_TEST Inhibition of Fungal Growth; detection method Absorption (OD530)
Cryptococcus neoformans = settings: Concentration 32 ug.mL-1; ASSAY_TEST Inhibition of Fungal Growth; detection method Resazurin; Absorption (OD600-OD570); plate type 384well; NBS; CORNING #3640

Compound	Inhibition (Klebsiella pneumoniae) [%]	Inhibition (Candida albicans) [%]	Inhibition (Cryptococcus neoformans) [%]
COc1ccc(CNC(=O)Cn2nc3c4cc(-c5ccc(C)c(C)c5)nn4ccn3c2=O)cc1	7.73	11.15	-12.47
CCOc1ccc(-n2ccn3c(SC(C)C(=O)Nc4cc(OC)cc(OC)c4)nnc3c2=O)cc1 (stereo not given)	7.45	1.5	-3.58
COc1cc(NC(=O)Cn2nc3c(Sc4cccc(F)c4)nccn3c2=O)cc(OC)c1	4.9	1.46	-6.36
COc1ccc(CN(c2ccc(F)cc2)S(=O)(=O)c2cccn3c(C)nnc23)cc1	13.21	1.16	-6.38
O=c1n(Cc2cc(F)cc(F)c2)nc2ccc(-c3ccccc3)nn12	18.79	0.55	-16.53
Cc1cc2nn(CC(=O)Nc3ccc(F)c(F)c3)c(=O)n2c(Nc2ccc(C)c(F)c2)n1	13.08	3.82	-7.92
O=C(Cn1nc2c(SCc3ccc(Cl)cc3)nccn2c1=O)N1CCN(c2ccccc2)CC1	2.24	4.87	-2.91
Cc1ccc(NC(=O)Cn2nc3ccc(SC(C)(C)C)nn3c2=O)c(Cl)c1	7.92	7.14	-20.56
CSc1cccc(NC(=O)Cn2nc3c(SCc4ccc(Cl)cc4)nccn3c2=O)c1	7.71	19.01	-40.36
Cc1ccccc1N1CCN(c2nccn3c(=O)n(CC(=O)NCc4ccc(Cl)cc4)nc23)CC1	7.17	45.71	-4.38
CCc1cccc(NC(=O)CSc2nnc3c(=O)n(-c4ccccc4)ccn23)c1	3.17	8.67	-15.51
Cc1c(Cl)cccc1NC(=O)Cn1nc2c3c4c(sc3ncn2c1=O)CCCCC4	9.28	4.44	-27.44
Cc1ccc(Oc2nccn3c(=O)n(CC(=O)NCCC4=CCCCC4)nc23)cc1	12.14	4.38	-9.17
Cc1ccc(NC(=O)Cn2nc3c(Oc4ccccc4)nccn3c2=O)c(Cl)c1	-7.35	-1.78	-4
O=C(Cn1nc2c(Oc3ccccc3)nccn2c1=O)Nc1cc(F)ccc1F	-4.08	-0.69	-9.47
CCCCOc1ccc(-c2cc3c4nnc(SCC(=O)NCc5ccccc5)n4ccn3n2)cc1	-0.43	3.39	-8.72
Cc1c(Cl)cccc1-n1ccn2c(=O)n(Cc3ccc(F)cc3)nc2c1=O	-1.56	6.3	-16.32
Cc1ccc(-n2ccn3c(=O)n(Cc4cccc(F)c4)nc3c2=O)cc1C	5.72	0.74	-14.54
CCCc1nnc2c(=O)n(CC(=O)Nc3ccc(NC(C)=O)cc3)c3ccccc3n12	9.56	-0.49	-26.74
Cc1cc2nn(CC(=O)N3CCCc4ccccc43)c(=O)n2c(Nc2ccc(F)cc2)n1	10.84	1.07	-3.85

Compound	Inhibition (Klebsiella pneumoniae) [%]	Inhibition (Candida albicans) [%]	Inhibition (Cryptococcus neoformans) [%]
CCC(Sc1nnc2c(=O)n(-c3ccccc3)ccn12)C(=O)Nc1ccc(OC)cc1OC (stereo not given)	9.44	2.91	-10.74
O=C(CSc1nnc2n(CC3CCCO3)c(=O)c3sccc3n12)Nc1ccc(F)cc1Cl (stereo not given)	1.23	-2.01	-23.1
COc1ccc(NC(=O)Cn2nc3c(SC4CCCCC4)nccn3c2=O)cc1	11.17	6.08	-26.97
O=c1c2nn(Cc3ccc([N+](=O)[O-])cc3)c(=O)n2ccn1-c1ccccc1	13.17	3.56	-7.73
Cc1ccc(NC(=O)Cn2nc3ccc(-c4ccc(Cl)cc4)nn3c2=O)cc1	3.71	1.61	-4.05
O=C(Cn1nc2ccc(-c3ccccc3)nn2c1=O)Nc1ccc(F)c(Cl)c1	7.19	1.94	-6.93
CCCCc1ccc(NC(=O)Cn2nc3ccc(-c4ccc(C)c(C)c4)nn3c2=O)cc1	1.79	1.02	-8.31
CCc1nnc2c(S(=O)(=O)N(Cc3ccccc3Cl)c3ccccc3)cccn12	6.34	3.28	-4.36
O=c1c2sccc2n2c(=O)n(Cc3c(F)cccc3Cl)nc2n1CCc1ccccc1	4.07	1.94	-23.82
O=C(CSc1nnc2c3cc(-c4ccc(F)cc4)nn3ccn12)NCCc1ccccc1	7.72	2.21	-23.19
COc1ccc(-c2cc3c4nn(CC(=O)Nc5cccc(OC)c5)c(=O)n4ccn3n2)cc1	10.26	17.22	-23.01
N#Cc1cccc(NC(=O)CSc2nnc3c4cc(-c5ccc(F)cc5)nn4ccn23)c1	16.47	16.76	-30.63
CCCc1ccc(S(=O)(=O)Nc2ccc3nncn3n2)cc1	8.2	1.65	-5.43
Cc1ccccc1Oc1nccn2c(=O)n(CC(=O)Nc3ccccc3C(F)(F)F)nc12	15.23	-0.33	-11.87
COc1ccccc1CNC(=O)Cn1nc2c(N3CCC(C)CC3)nccn2c1=O	13.15	4.39	-8.45
O=C(Cn1nc2ccc(Sc3cccc(F)c3)nn2c1=O)Nc1ccc(Cl)cc1	-0.35	14.09	-7.49
Cc1ccc(Oc2nccn3c(=O)n(CC(=O)Nc4ccccc4F)nc23)cc1	2.86	5.88	-5.76
CCN(C(=O)Cn1nc2nc(Nc3ccc(F)cc3)ccn2c1=O)c1ccccc1	8.48	1.18	-4.45
CCC(Sc1nnc2c(=O)n(-c3cccc(OC)c3)ccn12)C(=O)Nc1cc(F)ccc1F (stereo not given)	2.62	1.66	-8.66
CSc1cccc(NC(=O)Cn2nc3c(Sc4cccc(F)c4)nccn3c2=O)c1	0.95	3.02	-2.39

Compound	Inhibition (Klebsiella pneumoniae) [%]	Inhibition (Candida albicans) [%]	Inhibition (Cryptococcus neoformans) [%]
CCOc1ccc(-n2ccn3c(SCC(=O)c4cc(C)c(C)cc4C)nnc3c2=O)cc1	2.47	2.99	-7.59
Cc1cccc(-c2nc(CSc3nc4ccccc4n4c(C)nnc34)c(C)o2)c1	10.71	3.22	-23.71
COc1cccc(-n2ccn3c(SCc4ccc(C)cc4)nnc3c2=O)c1	12.94	3.44	-15.83
C=Cc1ccc(CN(c2ccc(F)cc2)S(=O)(=O)c2ccc3nnc(C)n3c2)cc1	5.5	1.83	-7.48
Cn1c(=O)c2ccc(C(=O)NC3CCCC3)cc2n2c(SCC(=O)Nc3cc(F)ccc3F)nnc12	7.15	0.81	-19.18
N#Cc1ccc(NC(=O)CSc2nnc3c4cc(-c5ccc(F)cc5)nn4ccn23)cc1	11.54	18.84	-16.45
COC(=O)c1ccccc1NC(=O)Cn1nc2c3cc(-c4ccc(OC)cc4)nn3ccn2c1=O	20.11	0.77	-26.84
Cc1cccc(NC(=O)Cn2nc3c4cc(-c5ccc(Cl)cc5)nn4ccn3c2=O)c1C	3.93	0.51	-23.15
Cc1cc(C)c(NC(=O)CSc2nnc3c4cc(-c5ccccc5)nn4ccn23)c(C)c1	10.34	10.47	-13.87
CCc1nnc2c(S(=O)(=O)N(Cc3cc(F)cc(F)c3)c3cccc(F)c3)cccn12	12.81	4.8	-5.16
Cc1cccc(NC(=O)Cn2nc3c4cc(-c5ccc(F)cc5)nn4ccn3c2=O)c1C	6.39	16.67	-22.65
C=Cc1ccc(Cn2nc3c(=O)n(-c4cccc(Cl)c4C)ccn3c2=O)cc1	-0.98	-0.15	-8.23
O=C(CCc1nnc2c3cc(-c4ccc(Cl)cc4)nn3ccn12)N1CCN(c2ccccn2)CC1	12.64	-0.78	-16.65
CCc1nnc2ccc(S(=O)(=O)N(Cc3ccc(OC)cc3)c3ccc(F)cc3)cn12	10.6	0.7	-9.28
O=C(Cn1nc2c(SC3CCCCC3)nccn2c1=O)NCc1ccc(F)cc1	9.17	0.24	-16.51
Cc1ccc(CNC(=O)CSc2nnc3c4cc(-c5ccc(C)cc5)nn4ccn23)cc1	11.71	-0.39	-36.09
Cc1cc2nn(CC(=O)NC(C)C)c(=O)n2c(-c2ccc(C(F)(F)F)cc2)n1	3.27	1.65	-4.89
COc1ccc(NC(=O)Cn2nc3ccc(-c4ccc(C)c(C)c4)nn3c2=O)cc1OC	6.13	32.8	-43
O=C(Cn1nc2ccc(Sc3cccc(F)c3)nn2c1=O)Nc1cccc(Cl)c1	-3.42	11.97	-3.34
CCCNC(=O)Cn1nc2cc(C)nc(Nc3cc(C)cc(C)c3)n2c1=O	18.12	5.03	-9.02
